Here are results for seven molecules from ChEMBL document CHEMBL2218924, “A broad activity screen in support of a chemogenomic map for kinase signalling research and drug discovery” (Biochem J, 2013).

The target in test [1] is Serine/threonine-protein kinase PAK 4 (Homo sapiens) (UniProt O96013). The settings on record: at 1 µM.
For test [2] the target is unchanged. The settings on record: at 10 µM.
For test [3], the target named is Serine/threonine-protein kinase PAK 5 (Homo sapiens) (UniProt Q9P286). The following applies: at 1 µM.
Sequence of Serine/threonine-protein kinase PAK 5 (Homo sapiens) (Q9P286 whole entry, looked up): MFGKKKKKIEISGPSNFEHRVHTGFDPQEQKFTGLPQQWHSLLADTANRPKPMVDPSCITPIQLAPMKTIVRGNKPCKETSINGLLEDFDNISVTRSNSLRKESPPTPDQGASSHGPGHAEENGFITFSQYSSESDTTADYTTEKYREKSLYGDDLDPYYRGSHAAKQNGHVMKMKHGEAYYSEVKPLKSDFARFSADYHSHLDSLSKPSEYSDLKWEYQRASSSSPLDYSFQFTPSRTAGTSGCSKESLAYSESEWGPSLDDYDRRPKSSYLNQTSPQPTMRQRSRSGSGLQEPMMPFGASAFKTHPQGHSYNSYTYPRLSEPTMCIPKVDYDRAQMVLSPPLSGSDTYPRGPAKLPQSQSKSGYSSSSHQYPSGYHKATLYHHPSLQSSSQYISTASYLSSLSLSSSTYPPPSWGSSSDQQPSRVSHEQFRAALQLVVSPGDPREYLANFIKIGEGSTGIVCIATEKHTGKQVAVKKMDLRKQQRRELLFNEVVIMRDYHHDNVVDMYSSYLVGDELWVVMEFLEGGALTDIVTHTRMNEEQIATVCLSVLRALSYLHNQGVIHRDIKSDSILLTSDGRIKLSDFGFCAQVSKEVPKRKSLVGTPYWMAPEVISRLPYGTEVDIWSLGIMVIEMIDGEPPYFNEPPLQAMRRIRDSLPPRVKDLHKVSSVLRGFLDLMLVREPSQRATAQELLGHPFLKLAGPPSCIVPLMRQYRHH
Test [4] has the same target. The settings on record: at 10 µM.
Test [5] deals with Serine/threonine-protein kinase PAK 6 (Homo sapiens) (UniProt Q9NQU5). The following applies: at 1 µM.
Sequence of Serine/threonine-protein kinase PAK 6 (Homo sapiens) (Q9NQU5 whole entry, looked up): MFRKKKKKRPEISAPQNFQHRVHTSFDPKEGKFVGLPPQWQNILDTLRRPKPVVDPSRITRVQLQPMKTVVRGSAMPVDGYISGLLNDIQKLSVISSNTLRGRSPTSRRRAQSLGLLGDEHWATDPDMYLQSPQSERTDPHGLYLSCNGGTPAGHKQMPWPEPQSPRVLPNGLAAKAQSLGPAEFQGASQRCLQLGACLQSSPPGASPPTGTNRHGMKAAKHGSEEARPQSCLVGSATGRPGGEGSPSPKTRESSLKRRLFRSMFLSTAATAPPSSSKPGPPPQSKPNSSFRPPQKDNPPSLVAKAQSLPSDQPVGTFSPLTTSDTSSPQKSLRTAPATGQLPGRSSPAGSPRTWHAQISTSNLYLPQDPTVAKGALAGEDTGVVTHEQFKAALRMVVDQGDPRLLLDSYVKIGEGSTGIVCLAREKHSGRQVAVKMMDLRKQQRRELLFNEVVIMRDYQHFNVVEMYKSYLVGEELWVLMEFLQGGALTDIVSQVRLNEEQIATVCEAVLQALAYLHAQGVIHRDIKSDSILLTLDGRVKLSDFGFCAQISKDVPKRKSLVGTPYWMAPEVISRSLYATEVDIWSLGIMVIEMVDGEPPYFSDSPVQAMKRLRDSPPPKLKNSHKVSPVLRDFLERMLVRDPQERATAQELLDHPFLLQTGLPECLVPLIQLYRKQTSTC
For test [6] the target is unchanged. The following applies: at 10 µM.
Test [7] addresses PAS domain-containing serine/threonine-protein kinase (Homo sapiens) (UniProt Q96RG2). The following applies: at 10 µM.
Test [8] has as its target Activated CDC42 kinase 1 (Homo sapiens) (UniProt Q07912). The settings on record: at 1 µM.
Test [9] shares this target. The following applies: at 10 µM.
The target in test [10] is ALK tyrosine kinase receptor (Homo sapiens) (UniProt Q9UM73). The following applies: at 1 µM.
Sequence of ALK tyrosine kinase receptor (Homo sapiens) (Q9UM73 19-1620 limits assumed): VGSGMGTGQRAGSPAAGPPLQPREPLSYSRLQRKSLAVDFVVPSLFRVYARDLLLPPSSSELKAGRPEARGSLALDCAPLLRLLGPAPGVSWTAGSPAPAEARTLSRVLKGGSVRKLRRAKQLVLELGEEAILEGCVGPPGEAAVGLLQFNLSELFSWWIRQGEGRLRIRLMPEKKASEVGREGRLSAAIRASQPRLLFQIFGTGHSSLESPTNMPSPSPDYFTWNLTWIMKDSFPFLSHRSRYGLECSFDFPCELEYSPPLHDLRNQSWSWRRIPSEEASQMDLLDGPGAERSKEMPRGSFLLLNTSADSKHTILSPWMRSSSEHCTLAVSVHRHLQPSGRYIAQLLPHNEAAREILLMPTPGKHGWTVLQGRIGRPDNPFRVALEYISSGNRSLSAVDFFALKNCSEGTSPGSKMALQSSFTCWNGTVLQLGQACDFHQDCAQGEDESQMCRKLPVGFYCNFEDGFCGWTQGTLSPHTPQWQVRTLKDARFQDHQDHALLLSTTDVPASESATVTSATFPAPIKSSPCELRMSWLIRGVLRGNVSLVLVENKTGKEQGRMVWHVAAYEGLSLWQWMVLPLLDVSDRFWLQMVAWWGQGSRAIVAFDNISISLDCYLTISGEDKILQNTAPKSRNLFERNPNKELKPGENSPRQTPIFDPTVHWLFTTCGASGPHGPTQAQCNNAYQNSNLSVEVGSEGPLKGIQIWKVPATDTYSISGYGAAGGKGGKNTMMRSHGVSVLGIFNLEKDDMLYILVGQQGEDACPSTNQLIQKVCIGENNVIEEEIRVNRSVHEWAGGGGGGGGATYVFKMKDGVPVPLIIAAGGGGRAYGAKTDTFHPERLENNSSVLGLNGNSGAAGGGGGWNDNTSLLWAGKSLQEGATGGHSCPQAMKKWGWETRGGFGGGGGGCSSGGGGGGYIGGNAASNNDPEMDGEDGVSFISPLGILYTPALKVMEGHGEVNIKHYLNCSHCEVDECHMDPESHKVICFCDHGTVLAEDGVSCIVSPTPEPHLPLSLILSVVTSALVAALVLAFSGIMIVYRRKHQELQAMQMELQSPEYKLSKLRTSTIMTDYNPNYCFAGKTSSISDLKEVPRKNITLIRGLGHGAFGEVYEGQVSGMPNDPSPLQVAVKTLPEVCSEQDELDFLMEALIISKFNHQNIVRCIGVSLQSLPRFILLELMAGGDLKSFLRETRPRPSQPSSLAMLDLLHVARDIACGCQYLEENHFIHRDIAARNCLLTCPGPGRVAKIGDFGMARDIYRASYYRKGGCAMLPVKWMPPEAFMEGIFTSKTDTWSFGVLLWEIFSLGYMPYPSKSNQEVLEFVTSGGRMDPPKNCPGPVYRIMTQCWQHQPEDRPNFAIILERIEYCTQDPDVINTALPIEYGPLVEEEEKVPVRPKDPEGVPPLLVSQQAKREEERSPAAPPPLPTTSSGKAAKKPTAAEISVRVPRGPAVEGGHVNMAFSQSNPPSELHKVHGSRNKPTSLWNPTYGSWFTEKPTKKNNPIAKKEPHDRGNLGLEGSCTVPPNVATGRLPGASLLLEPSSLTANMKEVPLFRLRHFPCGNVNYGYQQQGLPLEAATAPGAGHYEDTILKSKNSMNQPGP
Test [11] has the same target. The following applies: at 10 µM.
Test [12] deals with T1, Activin receptor type-1B (Homo sapiens) (UniProt P36896).
T1 sequence (whole entry): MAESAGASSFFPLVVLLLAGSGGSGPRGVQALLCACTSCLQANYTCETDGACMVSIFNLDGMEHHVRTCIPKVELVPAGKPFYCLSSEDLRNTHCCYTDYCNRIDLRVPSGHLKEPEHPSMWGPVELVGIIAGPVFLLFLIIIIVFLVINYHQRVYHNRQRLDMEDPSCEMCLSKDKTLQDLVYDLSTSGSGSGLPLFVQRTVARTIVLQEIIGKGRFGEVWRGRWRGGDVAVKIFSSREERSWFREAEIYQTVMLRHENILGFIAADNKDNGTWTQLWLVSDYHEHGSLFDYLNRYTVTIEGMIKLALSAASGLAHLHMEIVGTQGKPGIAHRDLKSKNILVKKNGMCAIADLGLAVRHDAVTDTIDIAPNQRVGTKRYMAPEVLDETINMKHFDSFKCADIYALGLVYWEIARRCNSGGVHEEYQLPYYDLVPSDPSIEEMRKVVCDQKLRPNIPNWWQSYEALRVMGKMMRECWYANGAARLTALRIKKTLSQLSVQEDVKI
The following applies: at 1 µM.

For test [13], the target named is T1, Activin receptor type-1B (Homo sapiens). The following applies: at 10 µM.
Test [14] has as its target T2, AMP-activated protein kinase (AMPK) alpha-1/beta-1/gamma-1 (Homo sapiens) (UniProt P54619+Q9Y478+Q13131). The settings on record: at 1 µM.
In test [15] the target is T2, AMP-activated protein kinase (AMPK) alpha-1/beta-1/gamma-1 (Homo sapiens). The settings on record: at 10 µM.
For test [16], the target named is T3, AMP-activated protein kinase, AMPK (Homo sapiens) (UniProt P54646+O43741+P54619+Q9UGJ0+Q9Y478+Q13131+Q9UGI9). The settings on record: at 1 µM.
Test [17] addresses T3, AMP-activated protein kinase, AMPK (Homo sapiens). The settings on record: at 10 µM.
Test [18] concerns the target T4, NUAK family SNF1-like kinase 1 (Homo sapiens) (UniProt O60285).
T4 sequence (whole entry): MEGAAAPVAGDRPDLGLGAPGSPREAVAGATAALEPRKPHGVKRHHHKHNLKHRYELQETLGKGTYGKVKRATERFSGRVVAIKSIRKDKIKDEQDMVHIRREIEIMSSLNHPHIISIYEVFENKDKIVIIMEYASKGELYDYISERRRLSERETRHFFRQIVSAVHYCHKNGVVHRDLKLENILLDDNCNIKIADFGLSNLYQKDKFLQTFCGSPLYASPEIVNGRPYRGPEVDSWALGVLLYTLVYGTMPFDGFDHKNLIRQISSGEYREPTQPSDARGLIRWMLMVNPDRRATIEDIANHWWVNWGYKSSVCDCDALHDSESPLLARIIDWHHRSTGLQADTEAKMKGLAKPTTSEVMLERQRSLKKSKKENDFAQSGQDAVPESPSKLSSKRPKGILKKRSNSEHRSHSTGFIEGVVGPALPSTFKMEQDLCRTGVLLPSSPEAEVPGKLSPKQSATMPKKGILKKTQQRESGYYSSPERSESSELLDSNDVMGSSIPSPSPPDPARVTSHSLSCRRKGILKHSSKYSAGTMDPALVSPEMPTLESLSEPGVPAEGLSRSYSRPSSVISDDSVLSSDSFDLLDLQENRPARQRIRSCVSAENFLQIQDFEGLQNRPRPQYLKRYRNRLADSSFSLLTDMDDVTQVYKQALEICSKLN
The following applies: at 1 µM.

The target of test [19] is T4, NUAK family SNF1-like kinase 1 (Homo sapiens). The settings on record: at 10 µM.
Test [20] has as its target T5, Mitogen-activated protein kinase kinase kinase 5 (Homo sapiens) (UniProt Q99683).
T5 sequence (whole entry): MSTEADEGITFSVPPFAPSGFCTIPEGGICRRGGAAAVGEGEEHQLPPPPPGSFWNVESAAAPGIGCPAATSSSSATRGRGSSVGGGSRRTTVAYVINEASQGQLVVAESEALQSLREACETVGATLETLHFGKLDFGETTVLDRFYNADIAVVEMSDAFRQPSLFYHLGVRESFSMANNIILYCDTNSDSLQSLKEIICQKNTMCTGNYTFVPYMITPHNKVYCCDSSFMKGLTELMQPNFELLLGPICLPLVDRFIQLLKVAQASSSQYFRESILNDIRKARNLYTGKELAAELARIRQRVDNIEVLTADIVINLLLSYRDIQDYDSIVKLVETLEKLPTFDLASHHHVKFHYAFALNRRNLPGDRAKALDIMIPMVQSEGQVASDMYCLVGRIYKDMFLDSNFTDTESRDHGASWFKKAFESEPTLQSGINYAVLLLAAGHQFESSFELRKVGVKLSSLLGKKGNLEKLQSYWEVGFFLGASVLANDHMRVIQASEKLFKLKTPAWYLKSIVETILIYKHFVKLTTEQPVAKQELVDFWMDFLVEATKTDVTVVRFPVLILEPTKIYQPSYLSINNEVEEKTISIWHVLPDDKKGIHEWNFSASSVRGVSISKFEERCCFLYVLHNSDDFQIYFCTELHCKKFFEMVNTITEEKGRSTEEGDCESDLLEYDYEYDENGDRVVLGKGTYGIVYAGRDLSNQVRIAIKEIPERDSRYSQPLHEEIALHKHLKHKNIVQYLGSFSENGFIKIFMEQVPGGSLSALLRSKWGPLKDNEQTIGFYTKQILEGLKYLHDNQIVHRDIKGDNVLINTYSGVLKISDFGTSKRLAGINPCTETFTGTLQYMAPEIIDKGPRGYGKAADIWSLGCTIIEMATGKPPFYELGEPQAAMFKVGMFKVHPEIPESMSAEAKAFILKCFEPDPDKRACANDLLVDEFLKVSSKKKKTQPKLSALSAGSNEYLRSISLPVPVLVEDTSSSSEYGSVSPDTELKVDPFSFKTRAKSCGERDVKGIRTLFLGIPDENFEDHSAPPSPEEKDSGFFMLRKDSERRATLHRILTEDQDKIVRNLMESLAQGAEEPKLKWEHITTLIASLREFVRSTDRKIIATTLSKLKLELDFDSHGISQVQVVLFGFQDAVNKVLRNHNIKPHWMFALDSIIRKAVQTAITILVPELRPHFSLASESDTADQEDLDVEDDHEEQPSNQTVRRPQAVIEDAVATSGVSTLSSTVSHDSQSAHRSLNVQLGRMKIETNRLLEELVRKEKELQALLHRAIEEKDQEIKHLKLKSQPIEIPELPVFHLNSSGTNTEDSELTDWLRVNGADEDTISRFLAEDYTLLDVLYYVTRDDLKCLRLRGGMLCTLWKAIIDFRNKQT
The settings on record: at 1 µM.

Sequence of Serine/threonine-protein kinase PAK 4 (Homo sapiens) (O96013 whole entry, looked up): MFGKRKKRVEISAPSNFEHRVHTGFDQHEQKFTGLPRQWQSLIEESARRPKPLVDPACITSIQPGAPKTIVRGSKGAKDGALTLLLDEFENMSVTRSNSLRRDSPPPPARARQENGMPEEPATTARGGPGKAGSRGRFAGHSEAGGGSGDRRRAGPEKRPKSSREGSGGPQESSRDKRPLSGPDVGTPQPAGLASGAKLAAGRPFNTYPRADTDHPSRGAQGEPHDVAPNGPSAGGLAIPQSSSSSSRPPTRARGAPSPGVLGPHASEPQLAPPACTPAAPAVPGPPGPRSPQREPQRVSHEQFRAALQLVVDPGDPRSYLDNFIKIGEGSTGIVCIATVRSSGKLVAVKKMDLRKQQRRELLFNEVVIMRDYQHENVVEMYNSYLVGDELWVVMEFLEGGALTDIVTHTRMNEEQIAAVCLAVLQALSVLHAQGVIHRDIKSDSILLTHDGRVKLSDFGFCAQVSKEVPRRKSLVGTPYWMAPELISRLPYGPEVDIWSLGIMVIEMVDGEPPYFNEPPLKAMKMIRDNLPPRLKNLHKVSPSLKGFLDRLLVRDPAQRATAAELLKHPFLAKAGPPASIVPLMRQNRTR
Sequence of Activated CDC42 kinase 1 (Homo sapiens) (Q07912 whole entry, looked up): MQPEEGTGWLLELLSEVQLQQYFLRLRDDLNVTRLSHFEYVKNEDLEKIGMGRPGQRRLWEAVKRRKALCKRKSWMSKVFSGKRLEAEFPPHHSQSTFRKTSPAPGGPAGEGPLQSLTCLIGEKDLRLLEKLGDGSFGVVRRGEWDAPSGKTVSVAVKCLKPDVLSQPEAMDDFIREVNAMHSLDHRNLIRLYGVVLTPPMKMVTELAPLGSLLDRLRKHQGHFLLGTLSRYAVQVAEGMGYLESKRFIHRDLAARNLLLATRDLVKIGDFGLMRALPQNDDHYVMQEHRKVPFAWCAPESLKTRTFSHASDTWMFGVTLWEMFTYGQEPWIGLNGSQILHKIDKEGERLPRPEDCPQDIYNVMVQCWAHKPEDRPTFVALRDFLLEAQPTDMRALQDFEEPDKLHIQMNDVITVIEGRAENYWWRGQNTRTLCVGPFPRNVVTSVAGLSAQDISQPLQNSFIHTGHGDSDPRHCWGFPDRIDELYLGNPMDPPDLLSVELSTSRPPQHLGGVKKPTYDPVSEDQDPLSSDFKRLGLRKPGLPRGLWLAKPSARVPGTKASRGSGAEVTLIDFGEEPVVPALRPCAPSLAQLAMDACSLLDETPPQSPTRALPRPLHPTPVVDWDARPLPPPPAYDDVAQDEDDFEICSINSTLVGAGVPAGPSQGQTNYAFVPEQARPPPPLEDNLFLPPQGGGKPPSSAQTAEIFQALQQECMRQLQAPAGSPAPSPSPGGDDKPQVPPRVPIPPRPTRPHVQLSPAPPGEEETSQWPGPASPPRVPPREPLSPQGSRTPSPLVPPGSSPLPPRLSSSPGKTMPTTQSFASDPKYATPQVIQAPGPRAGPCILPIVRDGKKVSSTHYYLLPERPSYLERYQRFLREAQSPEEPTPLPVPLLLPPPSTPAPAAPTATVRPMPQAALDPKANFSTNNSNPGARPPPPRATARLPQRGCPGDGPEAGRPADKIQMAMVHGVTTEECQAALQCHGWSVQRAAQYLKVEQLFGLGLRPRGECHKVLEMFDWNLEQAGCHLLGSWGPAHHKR

With `COc1ccc(CNc2nc(N(CCO)CCO)nc3c2ncn3C(C)C)cc1`, the residual activity turned out to be 89% in test [1]; 56% in test [2]; 95% in [3]; 66% in [4]; 87% in test [5]; 63% in [6]. Also, the residual activity in test [7] stood at 129%; in test [8], 70%; in test [9] it was 51%; in test [10], 80%; in test [11] it was 61%; in test [12], 97%. The residual activity in [13] was determined as 118%; in test [14], 97%; in test [15], 80%; in [16] it was 86%; in test [17] it was 88%; in test [18], 107%. Besides, the residual activity in [19] is 77%; in [20] it was 95%.
Turning to `O=C1c2ccccc2-[n+]2ccc3c([nH]c4ccccc43)c21`, the residual activity came out at 90% in test [1]; 92% in test [2]; 82% in [3]; 90% in test [4]; 102% in test [5]; 84% in test [6]. The residual activity in test [7] came out at 119%; in test [8], 77%; in test [9], 55%; in test [10] it was 85%; in test [11] it was 83%; in [12], 110%. In addition, the residual activity in [13] is 114%; in test [14], 95%; in test [15], 94%; in test [16], 101%; in test [17], 93%; in test [18] it was 97%. Moreover, the residual activity in test [19] is 83%; in test [20], 89%.
As for `O=C1NC(=O)/C(=C/c2ccc3c(c2)OC(F)(F)O3)S1`, the residual activity turned out to be 102% in [1]; 95% in [2]; 80% in test [3]; 70% in test [4]; 81% in [5]; 78% in test [6]. The residual activity was determined as 37% in [7]; 96% in [8]; 70% in [9]; 69% in test [10]; 77% in test [11]; 127% in test [12]. The residual activity is 102% in [13]; 81% in test [14]; 66% in [15]; 96% in [16]; 70% in test [17]; 91% in test [18]. Moreover, the residual activity in test [19] worked out at 87%; in test [20] it was 85%.
As to `O=C1NC(=O)c2c1c1c3ccccc3[nH]c1c1[nH]c3cc(Br)ccc3c21`, the residual activity in test [1] was 94%; in [2], 92%; in test [3], 101%; in test [4], 85%; in test [5], 77%; in test [6] it was 58%. Further, the residual activity was determined as 96% in [7]; 64% in test [8]; 61% in test [9]; 91% in test [10]; 69% in [11]; 106% in test [12]. Besides, the residual activity was determined as 99% in test [13]; 84% in test [14]; 87% in test [15]; 82% in test [16]; 69% in test [17]; 52% in test [18]. The residual activity in [19] was 45%; in [20], 102%.
In the case of `O=c1cc(-c2cccc3c2Sc2ccccc2S3)oc(N2CCOCC2)c1`, the residual activity in test [1] amounted to 106%; in test [2], 96%; in test [3], 108%; in [4], 91%; in [5] it was 89%; in [6], 72%. Moreover, the residual activity in [7] was 80%; in test [8], 89%; in [9], 84%; in [10], 97%; in test [11], 84%; in test [12], 88%. In addition, the residual activity was 97% in test [13]; 108% in [14]; 90% in [15]; 102% in test [16]; 95% in [17]; 102% in test [18]. The results for the residual activity in test [19] and in test [20] were 83% and 102%, respectively.
Consider `CC(C)n1cnc2c(NCc3ccccc3)nc(NCCCO)nc21`, for which the residual activity in test [1] was determined as 97%; in [2], 80%; in [3], 108%; in test [4] it was 96%; in test [5] it was 95%; in test [6] it was 72%. Also, the residual activity in test [7] was found to be 98%; in test [8], 76%; in test [9], 58%; in test [10] it was 87%; in test [11] it was 64%; in test [12], 106%. The residual activity was 111% in test [13]; 88% in test [14]; 87% in [15]; 99% in test [16]; 90% in test [17]; 99% in [18]. The residual activity was 83% in test [19] and 113% in [20].
Regarding `COc1cc2ncnc(Nc3ccc(Oc4ccccc4)cc3)c2cc1OC`, the residual activity was 94% in test [1]; 80% in [2]; 108% in [3]; 136% in test [4]; 98% in test [5]; 124% in [6]. For the same molecule, the residual activity in test [7] was 131%; in test [8] it was 28%; in test [9] it was 9%; in test [10], 54%; in test [11], 72%; in test [12] it was 121%. In addition, the residual activity worked out at 112% in [13]; 86% in [14]; 140% in test [15]; 94% in test [16]; 144% in test [17]; 104% in test [18]. Further, the residual activity in test [19] was determined as 79%; in test [20] it was 84%.
